# Experimental data: PubChem BioAssay AID686970 (National Center for Advancing Translational Sciences (NCATS), 2013)
# Out of some 360,000 compounds screened, about 6,000 (1.7%) were called active. Roughly 8% stayed inconclusive and do not appear here. The sample holds actives, similar compounds and a random draw of the others, so the mix is not that of the screen. Values without a mark were called inactive. The call rests on the fitted dose curve; in most records, active means well fitted cell-killing curve with a large enough effect; inconclusive means small, poorly fitted or top-dose-only effect, or effect the other way; inactive means flat fitted curve, though single readings scatter.
# Assay: qHTS for induction of synthetic lethality in tumor cells producing 2HG: qHTS for the HT-1080-NT fibrosarcoma cell line; further: nearly all actives have a fitted effect of over 55% in size
# Details: HT-1080-NT fibrosarcoma viability, CellTiter-Glo ATP luminescence, 48 h; series mostly up to 46.1 µM; activity, negative = less viability: at the top concentration
# Source text: Unbiased genomic sequencing for 22 glioma genomes found recurrent mutation of IDH1 on chromosome 2q33, a gene encoding the cytosolic isoform of IDH1 associated with the tricarboxylic acid cycle (TCA) that catalyzes the oxidative decarboxylation of isocitrate, yielding alpha-ketoglutarate and CO2 via NADP+ to NADPH conversion. Subsequent studies confirmed the recurrent IDH mutations in up to 70% of secondary gliomas and in 10% of AML cases. In addition, the somatic mutation of cancer-associated IDH1 is a point mutation resulting in various amino-acid substituents at Arginine132 (IDH1 R132), a key residue found in the enzyme's active site that when mutated, results in the loss-of-function in metabolizing isocitrate but confers a gain-of-function to produce the oncometabolite 2-hydroxyglutarate (2HG). This in effect defines IDH1 as an oncogene and provides an extraordinary opportunity to discover chemical probes against mutant IDH1 that may translate into much needed new therapies for glioma and AML patients.
# This assay aims to perform a synthetic lethal screen for chemical probes specific for 2HG-producing tumor cells using matched paired cell lines (1) HT-1080-NT fibrosarcoma cell line that overproduces 2HG and (2) HT-1080-IDH1KD cell line which has IDH1 expression knocked-down. Desirable compounds are toxic to the NT fibrosarcoma cells but not to the IDH1KD cell line. The data in this AID corresponds to the results of the qHTS against the HT-1080-NT fibrosarcoma cell line.
# [1] Dang L, Jin S, Su SM. IDH mutations in glioma and acute myeloid leukemia. Trends of Mol Med. 2010; 16(9): 387-97.
# [2] Dang L et al. Cancer-associated IDH1 mutations produce 2-hydroxyglutarate. Nature. 2010; 465(7300):966.
# NIH Molecular Libraries Probe Production Centers Network [MLPCN]
# NIH Chemical Genomics Center [NCGC]
# Assay Submitter (PI): Lenny Dang Ph.D., Agios Pharmaceuticals
# Suspensions of trypsinized HT-1080-NT cells were dispensed into white, tissue culture-treated, solid 1536-well plates at 5uL/well (750 cells/well final concentration) in RPMI medium supplemented with 5% FBS. Plates were incubated at 37 degrees C for 2 hours, after which 23 nL of compounds or DMSO were delivered to each well using a pin tool. Plates were then incubated at 37 degrees C for an additional 48 hours. CellTiter-Glo viability reagent (Promega) was dispensed into wells (2.5uL/well) and incubated at room temperature for 10 minutes. The plates were measured on a PerkinElmer ViewLux plate reader for luminescent signal (clear filter, 1 sec exp). DMSO-treated control wells and media-only (no cells) control wells were used to normalize %Activity of identified toxic compounds; DMSO-treated wells corresponded to 0%Activity (100% viability), while media-only controls were used to normalize 100%Activity (0% viability).
# Concentration-response curves were fitted to the signals arising from the resulting luminescence. The concentration-effect curves were then classified based on curve quality (r2), response magnitude and degree of measured activity, and compounds were subsequently categorized based on their curve class.
# Potency means the concentration at half of the fitted maximal effect.
SMILES,Potency,"activity, negative = less viability"
COC1=C[C@@H]2[C@@H]3Cc4ccc(OC)c(O)c4[C@]2(CCN3C)CC1=O,,8.69%
O=c1[nH]c2ccccc2n1C1CCN(C(c2ccccc2)c2nnnn2Cc2ccccc2)CC1 (stereo not given),13 µM (active),
COC(=O)C1=C(c2ccc(OCc3ccccc3)cc2)C[C@@H]2CC[C@H]1N2C(=O)NCc1cccc(F)c1,,-7.63%
COc1ccc(NC(=O)N2Cc3ccccc3-n3nncc3C2)cc1,,4.07%
O=P(OC1=CCCCC1)(c1ccccc1)c1ccccc1,,0.74%
C[C@@H]1C[C@@H]2O[C@H]2/C=C\C=C\C(=O)Cc2c(Cl)c(O)cc(O)c2C(=O)O1,8.2 µM (active),
CCOC(=O)[C@]12Cc3cc(OC)ccc3[C@H]1N(C(C)C)C(=O)c1ccccc12,11.6 µM (active),
O=c1[nH]c(CN2CC=C(c3ccccc3)CC2)nc2scc(-c3cccs3)c12,,-0.0739%
C[C@]12CCC3C(CC[C@H]4C[C@@H](O)CC[C@]34C)C1C[C@@H](O)[C@H]2O (stereo not given in full),,-0.126%
CCN(N=Nc1nonc1OC)c1nonc1OC,,-0.973%
CCOc1ccc(-c2cc(C)[n+](CCN(CC)CC)c(-c3ccc(OCC)cc3)c2)cc1,8.2 µM (active),
COC(=O)C1=C(c2ccc(F)cc2F)C[C@@H]2CC[C@H]1N2C(=O)NC1CC1,,7.87%
CC1=CC(=Cc2sc3ccccc3[n+]2C)C=C(C)O1,8.2 µM (active),
COc1ccccc1OC(=O)c1ccc(C)c(S(=O)(=O)N2CCOCC2)c1,,-2.07%
CC(=O)c1c(O)n(C2CCCCCC2)c(=O)[nH]c1=O,,-4.72%
CC[C@H]1CC2CN3CCc4c([nH]c5ccccc45)C(C(=O)OC)(C2)C13 (stereo not given in full),,4.35%
CCOC(=O)C1=C(C)OC(N)=C(C(=O)OC)C12C(=O)Nc1ccc(Br)cc12 (stereo not given),,-1.5%
Cc1ccc(Cn2nnnc2CN2CCC(n3nnc4ccccc43)CC2)cc1,,-22.7%
CCN1C(=O)NC(=O)C2(CCCC2)C1=O,,2.59%
C=Cn1ccnc1P(=S)(c1cc(N(CC)CC)ns1)c1nccn1C=C,,-22%
C[C@H]1CN([C@@H](C)CO)C(=O)CCCn2nncc2CO[C@H]1CN(C)C(=O)Oc1ccccc1,,8.98%
CC=C(C)C(=O)OC1CCN2CC=C(COC(=O)C(O)(C(C)OC)C(C)(C)O)C12 (stereo not given),,1.64%
O=c1[nH]c(O)c(C=Nc2cc(F)cc(F)c2)c(=O)[nH]1,,8.67%
COC(=O)C1=C(c2ccccc2)C[C@@H]2CC[C@H]1N2C(=O)NCc1ccco1,,10.9%
COC(=O)C1=C(c2ccc(OCc3ccccc3)cc2)C[C@@H]2CC[C@H]1N2C(=O)NCc1ccc(Cl)cc1,,7.67%
COC(=O)C1=C(c2ccc(Cl)c(C(F)(F)F)c2)C[C@@H]2CC[C@H]1N2C(=O)NC1CC1,,-7.4%
CCOC(=O)CNC(=O)N1Cc2cc(N3CCCCC3)ccc2-n2nncc2C1,,13%

SMILES,Potency,"activity, negative = less viability"
c1ccc(C(CN2CCCCC2)c2ccccc2)cc1,,2.28%
COc1ccc(C2C=C(C)Oc3c2c(=O)oc2ccccc32)cc1OC (stereo not given),,-15.3%
O=c1c2ccccc2nc(/C=C/c2ccc(F)cc2)n1-c1ccccc1O,23.1 µM (active),
COc1ccc(CCn2c(O)c(C=NC3CC3)c(=O)[nH]c2=O)cc1OC,,0.249%
CC(C)CN1Cc2cc(N3CCCCC3)ccc2-n2nncc2C1,,-1.63%
Cc1nc2ccccc2c(=O)n1-c1ccc(Cl)cc1Cl,,-2.24%
c1cc2c(c(NC3=NCCCS3)c1)CCCC2,,-17.9%
CC(=O)NCC1=C(c2ccc3ccccc3c2)C[C@@H]2CC[C@H]1N2Cc1ccco1,,-6.62%
Cc1ccc(OC(=O)N(C)C[C@@H]2OCc3cnnn3CCCC(=O)N([C@H](C)CO)C[C@@H]2C)cc1,,-0.987%
C[C@]12CCC3C(CC[C@H]4C[C@@H](O)CC[C@]34C)C1CC[C@@H]2O (stereo not given in full),,-1.7%
Cc1cc(-c2ccc(N)c(C)c2)ccc1N,,-1.84%
CC1CCCN1CCC(C(N)=O)(c1ccccc1)c1ccccc1 (stereo not given),,-2.83%
CC1([N+](=O)[O-])COP(=O)(Nc2ccc(F)cc2)OC1 (stereo not given),,6.83%
CN(C)CC1Oc2ccccc2OC1(O)c1ccccc1 (stereo not given),8.2 µM (active),
O=[N+]([O-])c1ccc(C2C3C(c4ccccc4)=NC4(CCCCC4)N32)cc1 (stereo not given),,1.87%
Nc1ccc(Cc2ccc(N)c(Cl)c2)cc1Cl,,-19%
COC1C(O)C(C)OC(OC2CCC3(C=O)C(CCC4C3CCC3(C)C(C5=CC(=O)OC5)CCC43O)C2)C1O (stereo not given),0.206 µM (active),
COC(=O)C[C@H]1CC[C@H]2NC[C@@H](O)COC[C@@H]2O1,,17.8%
O=C1C2CCN(CC2)C1(CO)CO,,1.59%
COc1cc(C(=O)N2Cc3ccc(Br)cc3-n3nncc3C2)cc(OC)c1OC,,28.4%
O=c1c2ccccc2[nH]c(=S)n1-c1cccc(Cl)c1,,-1.3%
COc1ccc2c3c1O[C@H]1C[C@@H](O)C=C[C@@]31CCN(C)C2,8.2 µM (active),
CCOC(=O)[C@]12Cc3ccccc3[C@H]1N(C1CCCCC1)C(=O)c1cc(OC)ccc12,5.8 µM (active),
CCn1cc(CN2CCCC(C(=O)c3cccc(C(F)(F)F)c3)C2)cn1 (stereo not given),,-1.31%
O=c1c2ccccc2nc(CBr)n1-c1ccc(Cl)cc1,,-11%
CCCCCCCCCCCCn1ccc(=N)cc1,2.59 µM (active),
CC(=CCOc1ccc2ccc(=O)oc2c1)C1=CC(=O)C(C)(C)O1,,-21.3%

SMILES,Potency,"activity, negative = less viability"
O=C(NC1CCCCC1)N1Cc2cc(N3CCCCC3)ccc2-n2nncc2C1,,9.74%
S=C(NCCc1ccccc1)N1Cc2cc(N3CCOCC3)ccc2-n2nncc2C1,,2.89%
COc1ccc(-c2nn(CCC#N)cc2C(=O)Nc2ccc(C(C)=O)cc2)cc1,,-9.46%
CSCCC(c1nnnn1C(C)(C)C)N1CCC(n2c(=O)[nH]c3ccccc32)CC1 (stereo not given),,-18.1%
c1ccc(N2Cc3ccccc3-n3nncc3C2)nc1,,-3.61%
O=c1c2ccccc2nc(/C=C/c2ccco2)n1-c1ccccc1O,,-24.6%
C[C@H]1CN([C@@H](C)CO)C(=O)CCCn2nncc2CO[C@H]1CN(C)C(=O)Oc1cccc2ccccc12,,4.3%
CC(=O)OC1C2(CC3N4C(=O)C5(CO)SSC4(CC31O)C(=O)N5C)OC(C)C(C)(C)C2=O (stereo not given),0.651 µM (active),
C[C@]12CC[C@H](O)C[C@H]1CC[C@@H]1C2CC[C@]2(C)[C@@H](C3=CC(=O)OC3)[C@@H](O)C[C@]12O (stereo not given in full),5.8 µM (active),
Cc1c(Oc2cc(NN3CCCCC3)c([N+](=O)[O-])cc2[N+](=O)[O-])cccc1[N+](=O)[O-],,11%
COC1=CC=C2[C@H]3Cc4ccc(OC)c5c4[C@@]2(CCN3C)C1O5 (stereo not given in full),,10.5%
Cc1ncoc1C(=O)NCC1=C(c2cccc3ccccc23)C[C@@H]2CC[C@H]1N2Cc1ccco1,,-7.65%
COc1cc(Cn2c(N)c(C(=O)NCc3ccco3)c3nc4ccccc4nc32)cc(OC)c1OC,12.6 µM (active),
CCCC(C)n1[nH]c(=O)c2c1NC(=O)CSC2c1ccc(OC)c(OC)c1 (stereo not given),,0.635%
COc1cc(C2c3cc4c(cc3C(O)C3COC(=O)C23)OCO4)cc(OC)c1OC (stereo not given),0.0058 µM (active),
CCOP(=S)(OCC)C(O)CCCCCn1c(=O)c(F)cn(C2CCCO2)c1=O (stereo not given),,10.4%
COC(=O)CN(CCCl)P1(=O)OCCCN1CCCl (stereo not given),,23%
Oc1cc2c(cc1CN1CCN(c3ccccc3)CC1)OCO2,,8.84%
CSC1=NP(=S)(SC)N(C)c2nc3n(c21)CCC3 (stereo not given),,7.49%
O=[N+]([O-])c1ccc(Cl)c(Cl)c1,,13.2%
CCc1cccc2c(C#N)cn(CC(=O)N3CCOCC3)c12,,-2.69%
COc1ccc2c(c1O)-c1cccc3c1[C@@H](C2)N(C)CC3,,0.405%
CCOC(=O)C1CN(C)CCC1=O (stereo not given),,5.26%
CCOc1cccc(=NC2CCCCC2)c2c(C)[nH]c(C)c12,20.6 µM (active),
CCC1(C)CC(CCNCc2ccc(N(C)C)cc2)(c2ccc(F)cc2)CCO1 (stereo not given),,-21.8%
CCOC(=O)c1cccc(C2=C(CNC(=O)c3ccncc3)[C@H]3CC[C@@H](C2)N3Cc2ccccc2)c1,,-2.39%
